# Test results from PubChem BioAssay (NCI).
# Compounds without any hit were thinned out: in the full panel of roughly 83,000, 20% have a hit.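 Cell lines were cultured in 96-well plates, exposed to a single compound concentration, and assessed for percent growth 48 hours later.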 A number with no mark means an inactive call. Active and inactive are the calls of the source. How the source made its calls: active means growth percent below 10; inactive means the rest.
# Tested on: HT29 colon
# Assay: NCI-60 one-dose screen, 48 h (100 = growth as untreated, 0 = no growth, -100 = all killed)
# Conditions: 10 µM unless noted
row,SMILES,growth
1,Cc1nc(Nc2ccc(N)cc2)c2ccccc2n1,88.9%
2,COc1cccc(/C=C2\COc3ccc(O)cc3C2=O)c1OC,19.2%
3,CC(C)c1ccc(NC(=O)Cc2ccc(Nc3ncnc4cc(-c5cnn(CCN(C)C)c5)ccc34)cc2)cc1,-45.4% [30 µM] (active)
4,O=C1c2cccc3c(-c4ccc(-c5nc6c7ccccc7c7ccccc7c6[nH]5)cc4)ccc(c23)C(=O)N1CCN1CCNCC1,5.47% (active)
5,O=C1/C(=C/c2ccc([N+](=O)[O-])cc2)COc2ccc(O)c(O)c21,4.87% (active)
6,Cn1ccnc1C(=O)/C=C/c1ccc(C(=O)Nc2ccc(S(F)(F)(F)(F)F)cc2)cc1,12%
7,COc1ccc(OC)c(C(=O)Nc2cccc(-c3cc(=O)c4ccccc4o3)c2)c1,91.3%
8,C=C1C(=O)O[C@H]2[C@H]1CC/C(COC(=O)/C=C\C(=O)NCc1ccc(Cn3c(=O)sn(CCCI)c3=O)cc1)=C\CC[C@@]1(C)O[C@@H]21,-30.1% (active)

# Tested on: SNB-75 CNS
# Assay: as above
# Conditions: 10 µM unless noted
row,SMILES,growth
1,CCCCC1COc2cccc3c(SCC(=O)N(C)c4cccc(Cl)c4)cc[n+]1c23 (configuration not stated),137%
2,COc1ccc(-c2c(N)n[nH]c2-c2ccccc2O)cc1OC,92.2%
3,CCOC(=O)c1sc(-c2ccc(OS(=O)(=O)c3ccc(C(C)(C)C)cc3)c(C=O)c2)nc1C,22.9%
4,Cc1nc(Nc2ccc(NC(=S)Nc3ccccc3)cc2)nc2nc(Nc3ccc(S(=O)(=O)O)cc3)[nH]c(=O)c12,128%
5,COc1ccc(/C=C2\COc3ccc(O)cc3C2=O)c(OC)c1,47.5%
6,COc1ccc(/C(C)=C(\c2ccc(Cl)cc2)c2ccc(OCCCN(C)C)cc2)cc1F,70.6%
7,Cc1nc(Nc2ccc(NC(=S)Nc3ccccc3)cc2)c2ccccc2n1,104%
8,C=C1C(=O)O[C@H]2[C@H]1CC/C(COC(=O)/C=C\C(=O)NCc1ccc(Cn3c(=O)sn(-c4ccc(OC)cc4)c3=O)cc1)=C\CC[C@@]1(C)O[C@@H]21,-57.8% (active)
9,CN(C)CCn1cc(-c2ccc3c(Nc4ccc(CC(=O)Nc5cccc(F)c5)cc4)ncnc3c2)cn1,-87% [30 µM] (active)
10,COc1cc(/C=C/c2nc(Nc3ccc(S(=O)(=O)Nc4cc(C)on4)cc3)c3ccccc3n2)ccc1O,59.7%
11,COc1ccc(/C(C)=C(\c2ccc(Cl)cc2)c2ccc(OCCN3CCCC3)cc2)cc1F,47.6%
12,Cc1nc(Nc2ccc(S(=O)(=O)Nc3cc(C)on3)cc2)c2ccccc2n1,83.2%
13,COc1ccc(OC)c(/C=C2\COc3ccc(O)cc3C2=O)c1,116%
14,CCN(CC)CCOc1ccc(/C(=C(\C)c2ccc(F)c(OC)c2)c2ccc(Cl)cc2)cc1,31.9%
15,O[C@H]1CO[C@H]2[C@@H]1OC[C@@H]2Oc1ccc(Nc2ccnc(Nc3ccc(O[C@H]4CO[C@H]5[C@@H]4OC[C@@H]5O)c(Cl)c3)n2)cc1Cl,-1.57% (active)
16,CC(=O)Nc1ccc(-c2cc3c(NCc4ccc(F)cc4)ncnc3s2)cc1,70.1%
17,C/C(Cc1ccc(Cl)cc1)=C(/c1ccc(Cl)cc1)c1ccc(OCCN(C)C)cc1,68.7%
18,C=C1C(=O)O[C@H]2[C@H]1CC/C(COC(=O)/C=C\C(=O)NCc1ccc(Cn3c(=O)sn(CCCC)c3=O)cc1)=C\CC[C@@]1(C)O[C@@H]21,-63.6% (active)
19,Cc1nc(Nc2cccc(NC(=O)Nc3ccc(Cl)cc3)c2)c2ccccc2n1,85.3%
20,COc1ccc(/C=C2\COc3ccc(O)c(O)c3C2=O)c(OC)c1,57.7%

row,SMILES,growth
1,CCN(CC)CCOc1ccc(/C(=C(\C)c2ccc(OC)c(F)c2)c2ccc(Cl)cc2)cc1,94.7%
2,C=C1C(=O)O[C@H]2[C@H]1CC/C(COC(=O)/C=C\C(=O)NCc1ccc(Cn3c(=O)sn(-c4ccc(C#N)cc4)c3=O)cc1)=C\CC[C@@]1(C)O[C@@H]21,-82.2% (active)
3,CN(C)CCN1C(=O)c2cccc3c(-c4ccc(-c5nc6c7ccccc7c7ccccc7c6[nH]5)cc4)ccc(c23)C1=O,117%
4,c1ccc([P+](CCCc2n(Cc3ccc4ccccc4c3)c3ccccc3[n+]2Cc2ccc3ccccc3c2)(c2ccccc2)c2ccccc2)cc1,91%
5,CCCCS(=O)(=O)Oc1ccc(-c2nc(C)c(C(=O)OCC)s2)cc1C=O,89%
6,CCCCN(Cc1ccc(C(=O)NO)cc1)C(=O)Nc1ccc(OCCCCCCCCCn2cc(CCCCC(=O)N[C@H](C(=O)N3C[C@H](O)C[C@H]3C(=O)NCc3ccc(-c4scnc4C)cc3)C(C)(C)C)nn2)cc1,34.6%
7,COc1ccc(/C(C)=C(\c2ccc(Cl)cc2)c2ccc(OCCN3CCCCCC3)cc2)cc1F,75.6%
8,C=C1C(=O)O[C@H]2[C@H]1CC/C(COC(=O)/C=C\C(=O)NCc1ccc(Cn3c(=O)sn(-c4ccc(Cl)cc4)c3=O)cc1)=C\CC[C@@]1(C)O[C@@H]21,-83.5% (active)
9,O[C@H]1CO[C@H]2[C@@H]1OC[C@@H]2Oc1ccc(Nc2nc(Nc3ccc(F)c(Cl)c3)ncc2F)cc1Cl,74.7%
10,O=C(CCc1nc(-c2cccc(Cl)c2)no1)Nc1ccccn1,93.7%
11,COc1ccc(Cn2cnc3cc(C(=O)Nc4cccc5ccccc45)ccc32)c(OC)c1,35.4% [30 µM]
12,Cc1nc(Nc2ccc(N)cc2)c2ccccc2n1,103%
13,COc1cccc(/C=C2\COc3ccc(O)cc3C2=O)c1OC,86.5%
14,CC(C)c1ccc(NC(=O)Cc2ccc(Nc3ncnc4cc(-c5cnn(CCN(C)C)c5)ccc34)cc2)cc1,-82.6% [30 µM] (active)
15,O=C1c2cccc3c(-c4ccc(-c5nc6c7ccccc7c7ccccc7c6[nH]5)cc4)ccc(c23)C(=O)N1CCN1CCNCC1,103%
16,O=C1/C(=C/c2ccc([N+](=O)[O-])cc2)COc2ccc(O)c(O)c21,18.8%
17,Cn1ccnc1C(=O)/C=C/c1ccc(C(=O)Nc2ccc(S(F)(F)(F)(F)F)cc2)cc1,12.2%
18,COc1ccc(OC)c(C(=O)Nc2cccc(-c3cc(=O)c4ccccc4o3)c2)c1,64.4%
19,C=C1C(=O)O[C@H]2[C@H]1CC/C(COC(=O)/C=C\C(=O)NCc1ccc(Cn3c(=O)sn(CCCI)c3=O)cc1)=C\CC[C@@]1(C)O[C@@H]21,-63.9% (active)
